From PubChem BioAssay come the findings set out here.

For part of these data: Results with a measured potency or affinity are listed apart. Calls of active or inactive are those of the source.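 How the source made its calls, unless noted: active means at least 20% inhibition of 6-phosphogluconate dehydrogenase activity; inactive means the rest.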

The term inhibition denotes the change of the read-out against control, counted positive when it falls. Broadly, the viability is a read-out of living cells in per cent, often relative to untreated cells.

Test [1] is described as follows: blockers of polyQ-driven CASP3 activation – cell-based (AID 1583). Particulars: polyglutamine-induced caspase-3 activation, cell assay; stronger effect = higher value;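 tested at 10 µM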.
Test [2] is described as follows: yeast 75Q aggregation reduction – 75Q-TubU reporter (AID 1593). The settings on record: Yeast 75Q polyglutamine aggregation reporter.
The nature of test [3]: restoration of touch response, mutant HTT neurons – whole organism, C. elegans mechanosensory neurons, N-terminal huntingtin (AID 1599). Particulars: C. elegans polyQ-huntingtin mechanosensory neurons, stronger effect = higher value.
Test [4] can be described thus: blockers of cytochrome c efflux from mitochondria – biochemical, purified mitochondria (AID 1603).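 Further: mouse liver mitochondria challenged with calcium chloride; signal normalized to the plate average as 100%.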 The settings on record: stronger effect = lower value.
A short description of test [5]: polyglutamine aggregate formation blockers (AID 1604). The settings on record: polyglutamine-induced protein aggregation inhibition assay; stronger effect = higher value; tested at 2.5 µM.
Test [6] can be described thus: glutamate transport activators, MN-1 cells, MN-1 cell line (AID 1612).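 Further: tested at 1 µM final; 0% = mean of DMSO vehicle wells on each plate; positive means more glutamate uptake than control and negative means less.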 The settings on record: MN-1 motor neuron cells, stronger effect = higher value.
Test [7] can be described thus: GFP-Q80 aggregate reduction, neuronal-like cells, cell-based, NGF-treated PC12, GFPQ80 (AID 1614).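 Further: lower means fewer inclusions and 0 means no inclusions at all.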 The settings on record: PC12 NGF-treated GFP-polyQ80 inclusion reduction.
Test [8] is described as follows: 75Q-TubH aggregate inhibition, S. cerevisiae, yeast (AID 1616). Particulars: S. cerevisiae 75Q-TubH polyglutamine aggregation suppression; stronger effect = higher value.
Test [9] addresses 6-phosphogluconate dehydrogenase, decarboxylating (Homo sapiens) (UniProt P52209). Description: inhibition of human phosphogluconate dehydrogenase – biochemical, recombinant enzyme, NADPH absorbance, primary screen (AID 1159550). Particulars: recombinant 6PGD, NADPH absorbance 341 nm; at 10 µM; stronger effect = higher value.
The target of test [10] is Mitogen-activated protein kinase 7 (Homo sapiens) (UniProt Q13164). Description: Gal4-ERK5 driven luciferase induction – cell-based, HTS, primary screen (AID 1508626;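 active means luciferase signal above three times the same-plate solvent-only control wells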;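 further: luciferase driven by Gal4-ERK5 fusion binding five Gal4 sites before minimal TATA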). The settings on record: HeLa Gal4-ERK5 transactivation, 18 h, at 5 µM, stronger effect = higher value.
The nature of test [11]: P. berghei load reduction in hepatocytes – cell-based, HepG2, luciferase luminescence, HepG2 viability, primary screen (AID 624349; in the data active means parasite load remaining mostly below about 12%, no sharp cut-off; inactive means mostly above about 10%;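 further: 100% = mean of DMSO negative control wells on the same plate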). The settings on record: P. berghei liver stage in HepG2, luciferase luminescence, concentration not given here; parasite load remaining: stronger effect = lower value; viability: measured here: HepG2 viability without parasites.

Mitogen-activated protein kinase 7 (Homo sapiens), sequence (Q13164 whole entry, looked up, the tested form may be a part): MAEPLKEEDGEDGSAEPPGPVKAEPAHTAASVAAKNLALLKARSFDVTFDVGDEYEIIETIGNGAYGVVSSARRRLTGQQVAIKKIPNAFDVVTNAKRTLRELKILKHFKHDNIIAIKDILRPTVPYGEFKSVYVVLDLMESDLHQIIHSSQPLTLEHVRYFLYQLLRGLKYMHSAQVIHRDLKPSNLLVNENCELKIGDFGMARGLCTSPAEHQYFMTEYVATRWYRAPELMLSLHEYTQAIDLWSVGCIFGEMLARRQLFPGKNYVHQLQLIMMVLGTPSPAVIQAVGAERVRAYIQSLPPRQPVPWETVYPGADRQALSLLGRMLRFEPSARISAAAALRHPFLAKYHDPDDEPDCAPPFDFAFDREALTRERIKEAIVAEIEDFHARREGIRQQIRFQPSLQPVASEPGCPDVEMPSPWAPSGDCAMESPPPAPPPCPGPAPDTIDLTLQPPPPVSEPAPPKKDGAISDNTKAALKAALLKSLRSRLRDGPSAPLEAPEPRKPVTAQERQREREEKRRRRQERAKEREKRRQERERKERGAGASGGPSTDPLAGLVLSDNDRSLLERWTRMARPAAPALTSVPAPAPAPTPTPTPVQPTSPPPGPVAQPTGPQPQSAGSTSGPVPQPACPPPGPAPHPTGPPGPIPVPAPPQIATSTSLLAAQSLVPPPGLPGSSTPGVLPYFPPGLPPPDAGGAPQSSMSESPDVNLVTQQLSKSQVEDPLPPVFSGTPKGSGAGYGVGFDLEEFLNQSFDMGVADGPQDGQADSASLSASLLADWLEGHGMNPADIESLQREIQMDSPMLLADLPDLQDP
6-phosphogluconate dehydrogenase, decarboxylating (Homo sapiens), sequence (P52209 whole entry, looked up, the tested form may be a part): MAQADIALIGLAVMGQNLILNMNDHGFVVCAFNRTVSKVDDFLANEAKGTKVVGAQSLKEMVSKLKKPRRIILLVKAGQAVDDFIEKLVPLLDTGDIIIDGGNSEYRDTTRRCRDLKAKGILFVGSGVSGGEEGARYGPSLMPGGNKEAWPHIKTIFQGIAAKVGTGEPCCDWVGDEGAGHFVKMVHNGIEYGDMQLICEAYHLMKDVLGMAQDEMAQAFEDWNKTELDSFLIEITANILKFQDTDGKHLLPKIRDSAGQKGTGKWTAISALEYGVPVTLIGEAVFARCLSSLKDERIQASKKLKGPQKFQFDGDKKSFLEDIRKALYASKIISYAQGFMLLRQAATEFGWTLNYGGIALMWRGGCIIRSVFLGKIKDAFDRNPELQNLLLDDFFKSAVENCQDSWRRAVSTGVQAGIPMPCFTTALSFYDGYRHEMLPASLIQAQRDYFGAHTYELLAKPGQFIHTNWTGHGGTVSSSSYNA

Regarding `O=C(O)c1cc(O)ccc1O`, the inhibition was -0.2% in test [1] and -15.2% (inactive) in test [9]. In test [2], the score stood at 0.92. Moreover, the rescue above control in test [3] was -5.86. In addition, in test [4], the cytochrome c release ratio worked out at 0.99. Further, in test [5], the inhibition of aggregation was found to be 72.2%. Also, the glutamate uptake change in [6] was -11.6%. In test [7], this compound yielded an inclusion score of 2. The compound further showed an aggregation suppression score in [8] of 0.337.

For the compound `CC(=O)OC[C@H]1O[C@@H](Oc2cc(OC(C)=O)c3c(=O)cc(-c4ccc(OC(C)=O)cc4)oc3c2)[C@H](OC(C)=O)[C@@H](OC(C)=O)[C@@H]1OC(C)=O`, the inhibition in test [9] was 6.51% (inactive). Further, the luciferase signal in [10] was 80 AU (inactive).

In the case of `CC1(C)C[C@@H]2C(=O)CC[C@H]3O[C@]3(C)CC[C@H]21`, in test [9], the inhibition was 14.4% (inactive). Further, the luciferase signal in test [10] was 44 AU (inactive).

Turning to `C[C@@H]1O[C@@H](O[C@H]2[C@H](O[C@H]3CC[C@@]4(C)[C@@H](CC[C@]5(C)[C@@H]4CC=C4[C@@H]6CC(C)(C)CC[C@]6(C(=O)O)CC[C@]45C)[C@]3(C)CO)OC[C@H](O)[C@@H]2O)[C@H](O)[C@H](O)[C@H]1O`, the inhibition in test [9] was 10.9% (inactive). In [10], the luciferase signal is 40 AU (inactive).

Turning to `CC12CCC3c4ccc(OCc5ccccc5)cc4CCC3C1C[C@@H](O)[C@@H]2O` (stereo not given in full), the inhibition in test [1] was -24.8%; in test [9], -6.08% (inactive). This compound also displayed a score in [2] of -1.62. The compound also showed a rescue above control in test [3] of 18.3. In addition, the cytochrome c release ratio in [4] came to 1.14. The inhibition of aggregation in test [5] amounted to 88.8%. Besides, the glutamate uptake change in [6] is -1.58%. This compound displayed an aggregation suppression score in test [8] of -0.303.

As to `COC(=O)C[C@H]1C2(C)CC34OC5(C)O[C@@]6([C@H](OC)C(OC(=O)C(C)C)[C@]7(C)C(/C(=C(/OC)C(C)C)C(=O)O[C@H]7c7ccoc7)[C@@]6(O5)[C@H](OC)[C@@]3(OC)C2OC(C)=O)[C@]14C` (stereo not given in full), the inhibition in test [9] was -3.86% (inactive). Further, the luciferase signal in [10] is 20 AU (inactive).

Regarding `COc1ccc(-c2cc(=O)c3ccccc3o2)cc1`, the inhibition in [9] was -3.26% (inactive). In test [10], the luciferase signal was 112 AU (inactive).

For the compound `NC(=O)c1ccc[n+]([C@@H]2O[C@H](COP(=O)([O-])OP(=O)(O)OC[C@H]3O[C@@H](n4cnc5c(N)ncnc54)[C@H](OP(=O)(O)O)[C@@H]3O)[C@@H](O)[C@H]2O)c1`, the inhibition in test [1] was 19.9%; in test [9], 16.2% (inactive). The score in test [2] was found to be 1.08. In addition, the rescue above control in test [3] was 9.74. Also, the cytochrome c release ratio in [4] is 0.78. In test [5], the inhibition of aggregation is -21.6%. In addition, in test [6], the glutamate uptake change is 16.5%. This compound also gave an inclusion score in test [7] of 2. In addition, the aggregation suppression score in test [8] worked out at 0.975. Further, the parasite load remaining in test [11] was 169% (inactive). Further, the viability in [11] came out at 83.2%. The luciferase signal in test [10] is 32 AU (inactive).

For the compound `CCC(C)C(N)C(=O)N1CCCC1C(=O)NC(C(=O)O)C(C)CC` (stereo not given), the results for the inhibition in test [1] and in test [9] were -6.01% and -1.23% (inactive), respectively. The score in test [2] was 1.3. In [3], the rescue above control worked out at 1.96. Further, the cytochrome c release ratio in [4] is 0.74. For the same compound, the inhibition of aggregation in [5] is 14.9%. The glutamate uptake change in test [6] amounted to 11.9%. In [7], this compound returned an inclusion score of 2. The same compound returned an aggregation suppression score in test [8] of 1.44.

For the compound `COC(=O)[C@H]1[C@H]2C[C@H]3c4[nH]c5cc(OC)ccc5c4CCN3C[C@H]2C[C@@H](OC(=O)c2cc(OC)c(OC)c(OC)c2)[C@@H]1OC`, the inhibition in [1] was -6.47%; in [9], 0.174% (inactive). The score in test [2] was determined as 1.04. The same compound had a rescue above control in test [3] of -3.75. Moreover, in [4], the cytochrome c release ratio was 1.13. In addition, in [5], the inhibition of aggregation was determined as 26.7%. The glutamate uptake change in test [6] was 8.81%. Also, the inclusion score in test [7] was 2.5. In test [8], this compound gave an aggregation suppression score of 0.976. For the same compound, in test [10], the luciferase signal is 92 AU (inactive).

For `COc1ccc(-c2cc(=O)c3c(O)c(OC)c(O[C@@H]4O[C@H](CO[C@@H]5O[C@@H](C)[C@H](O)[C@@H](O)[C@H]5O)[C@@H](O)[C@H](O)[C@H]4O)cc3o2)cc1`, in test [9], the inhibition was -2.78% (inactive). In addition, the luciferase signal in test [10] was 76 AU (inactive).
